54 compounds from PubChem BioAssay AID652257 (The Scripps Research Institute Molecular Screening Center, 2013) can be followed below.

Molecules are shown by their SMILES. Hit rate of the full screen: of about 370,000 compounds, about 4,800 (1.3%) were called active. Only a selection was taken, and actives are over-represented in it overall. Values without a mark were called inactive.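 The calls were made as follows: active = inhibition above about 21% made by adding two undisclosed values (limit read from the data); inactive = the rest.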

The term inhibition denotes the relative decrease from the control value, in per cent.

The assay deals with Protein arginine N-methyltransferase 1 (Homo sapiens) (UniProt Q99873). The assay can be described thus: PRMT1 methyltransferase inhibitors, primary screen, biochemical, fluorescence polarization (AID 652257). Conditions: recombinant PRMT1, activity-based probe fluorescence polarization; at 2.79 µM; stronger effect = higher value. (In general: In fluorescence polarisation assays a small probe gives low polarisation when free and higher when bound to something large.)
Chain of Protein arginine N-methyltransferase 1 (Homo sapiens) (Q99873 whole entry, looked up): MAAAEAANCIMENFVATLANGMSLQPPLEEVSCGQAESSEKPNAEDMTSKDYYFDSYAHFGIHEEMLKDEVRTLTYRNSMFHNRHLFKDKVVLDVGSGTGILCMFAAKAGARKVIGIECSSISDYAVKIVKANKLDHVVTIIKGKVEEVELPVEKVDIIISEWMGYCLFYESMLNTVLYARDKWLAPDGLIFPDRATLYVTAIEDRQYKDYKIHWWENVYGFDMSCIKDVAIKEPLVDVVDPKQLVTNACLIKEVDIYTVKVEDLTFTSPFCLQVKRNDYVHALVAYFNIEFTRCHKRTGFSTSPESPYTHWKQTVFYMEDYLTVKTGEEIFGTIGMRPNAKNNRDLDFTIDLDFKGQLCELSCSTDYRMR
For the compound `COc1ccccc1NC(=O)COC(=O)COc1ccccc1F`, the inhibition was -0.97%.

For `CCN(C(=O)CSc1cccc[n+]1[O-])c1ccccc1`, the inhibition was -2.83%. In the case of `C=C(C)C1CC23C(=O)C4(C(=O)c5ccccc5)C[C@@]5(C)CCC(CC2C1(C)C)(C4=O)C35OC` (some centres undefined) it was 3.86%; in that of `COCC1CCN(C(=O)c2ccc3oc(Cc4ccccc4)nc3c2)C1` (centres undefined), -0.25%. The value for `O=C(O)c1c(NC(=O)N2CCCC2)sc2c1CCCC2` was 4.25%; that for `C=CCn1c(N)cc(=O)nc1SCC(=O)Nc1cccc2ccccc12` was -1.49%.

As to `C=C(C)C#CC(Cc1ccccc1)N(CC1CC1)/C(N)=N/C(=O)OCc1ccccc1` (centres undefined), the inhibition is -3.31%. Take `COC(=O)C[C@@H]1CC[C@@H]2[C@H](COc3ccc(NC(=O)c4cccc(F)c4)cc3C(=O)N2C)O1`: the inhibition is -3.84%. For `COc1c(C(=O)N2CCCC2)ccc2ccccc12`, the inhibition is 1.75%. For `CCOC(=O)c1ccccc1NC(=O)c1c(N)n(C)c(=O)[nH]c1=O`, the inhibition was 1.71%. As to `CC(c1c[nH]c2ccccc12)c1c(-c2ccccc2)n(C)c2ccccc12` (centres undefined), the inhibition was 8.87%. As to `CCc1ccc(NC2Nc3cc(C)nn3S2)cc1` (centres undefined), the inhibition was 30.6% (active). In the case of `COc1ccc(-n2c(SCC(=O)Nc3ccc4cn[nH]c4c3)nnc2-c2cccnc2)cc1`, the inhibition is -1.98%.

With `CCC(CO)Nc1cccc2c1S(=O)(=O)N(Cc1cn(Cc3ccccc3C(F)(F)F)nn1)Cc1ccccc1O2` (centres undefined), the inhibition is 0.43%. As for `COc1ccc(NC2=CC(=S)NC(C)(C)C2)cc1`, the inhibition was 33.8% (active). Take `O=C(NC1CCCCN(Cc2cccc(C(F)(F)F)c2)C1=O)c1ccccc1I` (centres undefined): the inhibition was -1.71%.

As to `Cc1ccc2nc(N3C(=O)C(O)=C(C(=O)c4ccco4)C3c3cccc(O)c3)sc2c1` (centres undefined), the inhibition was 24% (active). As to `Cc1ccc(OCc2nnc(SC/C=C/c3ccccc3)n2Cc2ccco2)cc1`, the inhibition is -0.38%. In the case of `Cc1nn(-c2ncccn2)c2c1C(=O)CC(C)(C)C2Br` (centres undefined), the inhibition is -1.26%. In the case of `Fc1ccc(COc2cccc(-c3n[nH]c(=S)o3)c2)cc1`, the inhibition is 31.7% (active). As to `Cc1cc(C)n2ncc(C(=O)Nc3ccc4c(c3)OCCO4)c2n1`, the inhibition was -2.31%. With `CN=C1SC(C(=O)O)CC(=O)N1C` (centres undefined), the inhibition is 0.87%. Turning to `O=C(O)c1cc(S(=O)(=O)N2CCCCCC2)c(Cl)cc1Cl`, the inhibition is -2.22%. Consider `Cc1cc(C(=O)NN=C/C=C/c2ccco2)n[nH]1`, for which the inhibition was 39.4% (active). On to `COc1ccc(C2Nc3ccccc3C(=O)N2Cc2cccs2)cc1COc1c(C)cccc1C` (centres undefined), for which the inhibition was -1.12%.

As to `O=C(CSc1nnc(-c2cccc(Cl)c2)n1Cc1ccco1)Nc1ccc(OCc2ccccc2)cc1`, the inhibition was -2.9%. For the compound `CCOC(=O)N1CCN(C(=O)C[C@H]2C[C@@]3(C(=O)OC)C(=C[C@H](C(C)(C)C)O[C@@H]3C)N(Cc3ccc(Cl)cc3Cl)C2=O)CC1`, the inhibition was 1.72%. The value for `COC(=O)CNC(c1ccccc1Cl)c1cc(Br)ccc1NC(=O)CCN1CCOCC1` (centres undefined) was 21.5% (active). As for `O=C(CSc1ccc(/C=N/NC(=O)c2cccc(F)c2)o1)Nc1ccccc1`, the inhibition was 2.86%. Take `COCCn1c(SCC(=O)Nc2cc(Cl)ccc2OC)nc2c(c1=O)SC(C)C2` (centres undefined): the inhibition was -2%. In the case of `CC(=O)N1CCc2cc(S(=O)(=O)NCCC(=O)N3CCCC3)ccc21`, the inhibition is 0.09%. Consider `Fc1ccc2nc(COCc3nc4ccc(F)cc4[nH]3)[nH]c2c1`, for which the inhibition is -1.38%.

Consider `CC1(C(=O)NCc2ccc3c(c2)OCO3)CCN1C(=O)Cc1cccs1` (centres undefined), for which the inhibition is 0.09%. Turning to `O=C(NC(Cc1ccccc1)C(=O)O)/C(=C\c1ccccc1)NC(=O)c1ccco1` (centres undefined), the inhibition is -0.14%. For the compound `COc1cccc(N2CC(NS(=O)(=O)c3cccs3)CC2=O)c1` (centres undefined), the inhibition was 0.96%.

As to `CCc1cccc2c3c([nH]c12)C(CC)(CC(=O)O)OCC3` (centres undefined), the inhibition was 1.16%.

As for `COc1ccc(COCCN2CCN(S(=O)(=O)c3ccccc3)CCC2=O)cc1`, the inhibition was 1.29%. As for `CC(C)(C)c1ccc(C(=O)Nc2cc(Cl)c(Br)cc2C(=O)O)cc1`, the inhibition was -1.7%. As for `CN[C@H]1C[C@H]2c3cc(N4CCOCC4)ccc3CCN2C[C@H]1[C@H](C)O`, the inhibition is 1.75%. For the compound `O=C(Nc1ccc2cn[nH]c2c1)c1ccc(S(=O)(=O)N2CCOCC2)cc1`, the inhibition was 3.18%. The value for `COc1ccc(NC(=O)CN(C)C(=O)c2cc(C)oc2C)cc1` was -0.84%; that for `Nc1ccccc1C(=O)NC1CCCCNC1=O` (centres undefined) was -3.31%; that for `FC(F)(F)c1cccc(NC(=S)OC2CCC23CCC(c2ccccc2)CC3)c1` (centres undefined) was -5.1%.

As to `CCOc1ccccc1N1C(=O)CC(Sc2nccc(C)n2)C1=O` (centres undefined), the inhibition is 14.4%.

`O=C(OCC(O)C(O)COC(=O)c1ccccc1)c1ccccc1` (centres undefined): the inhibition was 1.36%.

As to `O=[N+]([O-])/C=C/c1ccc2c(ccn2Cc2ccccc2)c1`, the inhibition is 24.4% (active). Take `COC(=O)c1cc(S(=O)(=O)N2CCN(C(=O)C3CCCO3)CC2)cn1C` (centres undefined): the inhibition was -1.95%.

`CC(=O)NC1=NC(=O)CS1`: the inhibition is 71.7% (active).

For the compound `Cc1ccccc1-c1nc(CS(=O)(=O)CC(=O)NC(C)c2ccccc2)c(C)o1` (centres undefined), the inhibition was -4.8%. As for `CN(CC(=O)NC1CCCC1)S(=O)(=O)c1cnc[nH]1`, the inhibition was -5.5%.

As to `O=c1c2ccccc2c(-c2ccc(Br)cc2)nn1Cc1ccccc1`, the inhibition is 3.02%. Turning to `CCN1CCN(C(=O)N[C@@H](C(=O)N[C@@H]2C(=O)N3C(C(=O)O)=C(CSc4nnnn4C)CS[C@H]23)c2ccc(O)cc2)C(=O)C1=O`, the inhibition is 28.5% (active).

`C=CCN1C(=O)[C@@H](CC(=O)N2CCN(C(=O)c3ccco3)CC2)[C@]2(C(=O)OC)CCCCC=C12`: the inhibition was 0.68%.

As to `Oc1ccc(N2CCN(C(=S)NCc3ccccc3)CC2)cc1`, the inhibition is 23.4% (active).
